Screening data deposited in PubChem by National Center for Advancing Translational Sciences (NCATS).
Lamin A splicing: qHTS Assay for Modulators of Lamin A Splicing | AID 1487, 2009 | HeLa LMNA splicing GFP/RFP minigene ratio, 48 h | Potency, µM (highest dose often 46.1 µM), for the others: top-dose ratio change, negative = inhibition, most hits filed as inhibitors | 200,000 compounds, 0.01% hits; active = well fitted inhibition curve with a large enough effect in the signal ratio, with a control signal flat, not every such curve was filed as active; inconclusive = small, poorly fitted or top-dose-only effect, or effect the other way, or a change in a side signal; the % refers to the signal ratio; also: potency is read from the fitted curve at half-maximal effect
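Read-out is the ratio of GFP to DsRed2 object intensity, acquired by 488 nm laser-scanning cytometry on HeLa lamin A-EGFP minigene reporter cells. Compound incubation 48 hrs at 37 °C in Opti-MEM with 2% FBS; DMSO 0.5% final.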
PNC assembly inh: High Content Assay for Compounds that inhibit the Assembly of the Perinucleolar Compartment | AID 2417, 2010 | 140,000 compounds, 3.1% hits | activity change (PNC), negative = inhibition, % at 10 µM | PC3M PTB-GFP, PNC prevalence imaging, 16 h; hits give low values;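 active = readout at or below -70, meaning at least 70% loss of cells showing the perinucleolar compartment, a nuclear body marking cancer cells; inconclusive = readout between -30 and a set limit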;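 also: plate controls were DMSO wells for no effect and camptothecin positive control wells for full effect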
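Compounds are pinned in duplicate onto adhered PC3M cells stably expressing GFP-tagged PTB and incubated 16 h at 37 C. Cells are then fixed, nuclei stained with Hoechst, and PNC-positive cells counted.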
HPGD inh: qHTS Assay for Inhibitors of HPGD (15-Hydroxyprostaglandin Dehydrogenase). 150,000 compounds, 4.3% hits. Potency, µM, for the others: at the top dose activity change, negative = inhibition, usual class: inhibitors. purified HPGD, NADH fluorescence kinetic, PGE2 substrate. 15-hydroxyprostaglandin dehydrogenase [NAD(+)] (Homo sapiens), P15428; also: potency is read from the fitted curve at half-maximal effect
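NADH formation kinetics: reaction with 30 uM PGE2 and 1 mM NAD+ (final), 20 nM enzyme, Tris-HCl pH 8 with Tween 20, after 15 min compound preincubation at room temperature. Fluorescence change, last versus first of five reads.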
KinaseGlo FLuc: Counterscreen for Luciferase (Kinase-Glo TM) Inhibition; 200,000 compounds, 0.28% hits; Luciferin 4-monooxygenase (Photuris pensylvanica), Q27757; Kinase-Glo luciferase, ATP luminescence, 8 min; AID 1379, 2008; Potency, µM (highest dose often 38.3 µM), for the others: top-dose activity change, negative = inhibition, actives largely listed as inhibitors; active = well fitted inhibition curve with a large enough effect; inconclusive = small, poorly fitted or top-dose-only effect; also: potency is read from the fitted curve at half-maximal effect; nearly all actives have a fitted effect of over 60% in size
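Compounds were added to a substrate mix at pH 7.2 (50 mM imidazole, 10 uM ATP, within the enzyme's linear range), followed by Kinase-Glo detection reagent; luminescence was measured after 8 minutes at ambient temperature.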
ALDH1A1 block: qHTS Assay for Inhibitors of Aldehyde Dehydrogenase 1 (ALDH1A1) | Aldehyde dehydrogenase 1A1 (Homo sapiens), P00352 | Purified ALDH1A1, NADH fluorescence, propionaldehyde substrate | Potency, µM (highest dose often 75.3 µM), for the others: at the highest dose activity, negative = inhibition, most hits filed as inhibitors | 220,000 compounds, 7.3% hits;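 also: potency is read from the fitted curve at half-maximal effect; plate controls were no enzyme wells and a reference inhibitor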
Target sequence (P00352 whole entry, looked up): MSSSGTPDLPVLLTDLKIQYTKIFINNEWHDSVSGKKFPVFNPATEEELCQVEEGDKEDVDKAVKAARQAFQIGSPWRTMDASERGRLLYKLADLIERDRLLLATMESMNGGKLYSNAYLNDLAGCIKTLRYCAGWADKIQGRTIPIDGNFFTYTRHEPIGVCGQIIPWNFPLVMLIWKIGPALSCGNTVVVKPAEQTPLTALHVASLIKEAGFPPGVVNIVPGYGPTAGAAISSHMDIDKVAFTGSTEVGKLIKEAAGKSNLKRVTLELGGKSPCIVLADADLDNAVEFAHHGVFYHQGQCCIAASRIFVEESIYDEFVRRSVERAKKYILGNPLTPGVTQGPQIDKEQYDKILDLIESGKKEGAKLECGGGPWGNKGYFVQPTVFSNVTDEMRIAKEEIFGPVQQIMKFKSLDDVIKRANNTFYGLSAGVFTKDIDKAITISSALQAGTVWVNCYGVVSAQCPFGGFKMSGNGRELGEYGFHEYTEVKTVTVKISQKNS
An asterisk follows results filed as active; u = inconclusive; x = no result given; ! = a repeat was not active; [ ] = another dose, or the depositor's remark. Hits are enriched below; roughly 10% of the tested compounds scored in any of these assays. Unless noted, calls follow the shape of the dose curve; as a rule, active = well fitted inhibition curve with a large enough effect (not every such curve was filed as active); inconclusive = small, poorly fitted or top-dose-only effect, or another doubt; inactive = no such curve, though single readings can be large or run the other way. Unless noted, % is scaled to controls: 0 for no effect and ±100 for the full control effect.

SMILES	Lamin A splicing	PNC assembly inh	HPGD inh	KinaseGlo FLuc	ALDH1A1 block
[O-]/[N+](=N\O)c1ccccc1	x	x	13µM*	x	10µM*
CCCCC(=O)N/N=C/c1c(O)n(C2CC2)c(=S)[nH]c1=O	-12%	-7	-5%	-3%	-11%
CN1[C@@H](CC(=O)c2ccccc2)CCC[C@@H]1C[C@@H](O)c1ccccc1	-11%	x	-4%	2%[17.1 µM]	-4%[20.9 µM]
O=C1CC2OCC=C3CN4CC[C@]56c7ccccc7N1C5C2[C@H]3C[C@H]46 (stereo partly drawn)	0%	x	x	x	7%
N#CC(=Cc1ccc(O)c(O)c1)C(N)=S	u	x	28µM*	-7%	0.79µM*
CC(=O)C1C(=O)NC23CCCCC2C1c1ccccc1O3 (stereo not drawn)	-11%	24	-10%	-1%	-6%
O=C1NC(=O)C(=Cc2ccc(OCC(=O)N3CCOCC3)cc2)C(=O)N1	u	-23	-20%	-1%	5µM*
CC(C)[C@]1(O)[C@@H](OC(=O)c2ccc[nH]2)[C@]2(O)[C@@]3(C)C[C@@]4(O)O[C@@]5([C@H](O)[C@@H](C)CC[C@]35O)[C@]2(O)[C@]41C	x	x	-7%	-1%[7.66 µM]	3%[13.5 µM]
COc1ccc(C2C(C(=O)N3CCC4(CC3)OCCO4)c3cc(OC)c(OC)cc3C(=O)N2C)cc1 (stereo not drawn)	-6%	-19	-16%	0%	14µM*
CCCCn1c(=O)c(C=Nc2cc([N+](=O)[O-])ccc2OC)c(O)n(CCCCl)c1=O	u	u	-18%	0%	11µM*
CC1=C(C(=O)OC(C)C)[C@]2(C(=O)N(CC(N)=O)c3ccccc32)C(C#N)=C(N)O1	-15%	-100*	-8%	0%	13%
C[N+](C)(C)CC#CCN1CCCC1=O	u	x	-20%	-5%	0%
COC(=O)C1(O)CC2OC1(C)n1c3ccccc3c3c4c(c5c6ccccc6n2c5c31)C(=O)NC4 (stereo not drawn)	x	x	-16%	4%[39.9 µM]	-2%[13.5 µM]
COc1cc(C=C2C(=O)NC(=O)NC2=O)ccc1O	x	x	x	x	19µM*
CCN1C(=O)C(=Cc2ccc(C)s2)C(=O)N(CC)C1=S	u	50	8.9µM*	-9%	7.1µM*
CCN1C(=O)C(=Cc2cc(C)n(C3CC3)c2C)C(=O)N(CC)C1=S	-8%	3	-19%	-3%	10µM*
O=C(O)/C=C\C(=O)O	x	x	-2%	x	7%
COC[C@H]1OC(=O)c2coc3c2[C@@]1(C)C1=C(C3=O)C2CCC(=O)[C@@]2(C)C[C@H]1OC(C)=O (stereo partly drawn)	u	x	35µM*!	-13%	28µM*!
Cc1ccc(N2C(=O)NC(=O)/C(=C\c3cnc(-c4ccccc4)nc3)C2=O)cc1	-3%	13	u	-3%	8.9µM*
O=Cc1c(C(=O)O)n(Cc2ccc(Cl)cc2)c2ccccc12	u	-15	-17%	5%	13µM*
Cn1cccc1/C=C1/C(=O)NC(=O)N(Cc2ccccc2)C1=O	-11%	1	-21%	1%	u
O=C(O)c1cccc2c1NC(c1cccc([N+](=O)[O-])c1)C1CC(Sc3ccccc3[N+](=O)[O-])C(Cl)C21 (stereo not drawn)	5%[46 µM]	x	x	-6%	3.5µM*
CCCCCCCCCC(CC)c1ccc(S(=O)(=O)O)cc1 (stereo not drawn)	19%	x	x	x	x
O=C(CN1CCCCC1)c1ccc(OC(F)F)cc1	-7%	-20	-3%	2%	u
CC(C)(C)c1ccc(C(=O)NC(=S)Nn2cnnc2)cc1	-7%	-2	x	x	9.5µM*
SMILES	Lamin A splicing	PNC assembly inh	HPGD inh	KinaseGlo FLuc	ALDH1A1 block
N#CC(c1ccc(Cl)nn1)c1c(F)cccc1Cl (stereo not drawn)	x	x	x	-2%	14µM*
CC(=O)c1ccc(OC(=O)N(C)c2ccccc2)cc1	x	x	x	4%	-5%
S=P(C1CCCCC1)(C1CCCCC1)[C@H](c1cccnc1)N1CCCC1	x	x	2%	-3%[7.66 µM]	-16%[13.5 µM]
CCCCOC(=O)COc1cc(C)cc2oc(=O)c3c(c12)CCC3	0%	-8	-22%	-1%	10µM*
O=C(CSc1nnnn1-c1ccccc1)Nc1ccc(N2CCOCC2)c(Cl)c1	u	-7	-8%	-2%	2.2µM*
CCC(C)c1ccc(N2C(=O)NC(=O)/C(=C/c3cccn3CCOc3ccc(C)cc3)C2=O)cc1 (stereo not drawn)	-17%	1	-12%	3%	7%
O=P(Nc1cccnc1)(Oc1ccccc1)Oc1ccccc1	3%	u	-11%	-5%	-17%
CC(=O)c1ccc(-c2ccccc2)cc1	-2%	-88*	-14%	-2%	6%
CCOC(=O)N1CCN(C(=O)c2ccc3c(=O)n(CCC4=CCCCC4)c(=S)[nH]c3c2)CC1	1%	u	-14%	0%	7.9µM*
C[C@@]12CCC(=O)C=C1C=C[C@H]1[C@H]3CC[C@](O)(CCC(=O)O)[C@]3(C)CC[C@@H]12	u	x	-3%	1%[17.1 µM]	13%[20.9 µM]
O=[N+]([O-])c1ccc(N2CCNCC2)cc1N1CCCCC1	x	x	x	-1%	u
CN1C2CCC1CC(NC(=O)c1nn(C)c3ccccc13)C2 (stereo not drawn)	-20%	x	-15%	-2%	-13%
CCNC(=O)[C@H]1O[C@@H](n2cnc3c(N)ncnc32)[C@H](O)[C@H]1O	u	x	-13%	-1%	7%
N#Cc1ccc(CN2CC3(CCNCC3)C2)cc1	x	x	-4%	-4%	9%
O=C1OC(c2cc(I)c(O)c(I)c2)(c2cc(I)c(O)c(I)c2)c2ccccc21	x	x	11µM*	2%[39.9 µM]	-4%
CN(CC(=O)N[C@H](CO)Cc1ccccc1)C(=O)[C@H](CCS(C)=O)NC(=O)[C@@H](N)Cc1ccc(O)cc1 (stereo partly drawn)	x	x	x	x	-4%
O=C(O)C[O][Sb][O]CC(=O)O	x	x	0%	-2%[7.66 µM]	11%[13.5 µM]
CSc1ccc(C(=O)C(C)(C)N2CCOCC2)cc1	3%	u	-7%	0%	8.9µM*
Cc1ccc(N2C(=O)NC(=O)/C(=C/c3cnn(-c4ccc(C)cc4)c3)C2=O)cc1	-6%	u	u	-2%	2.5µM*
CNC(=O)Oc1ccc2c(c1)C(=O)c1ccccc1CO2	-3%	-7	-23%	-4%	11µM*
Cc1c(N=Cc2c(O)n(Cc3ccco3)c(=O)[nH]c2=O)c(=O)n(-c2ccccc2)n1C	u	-82*	-19%	-4%	u
NCCNCCNCCNCCN	u	x	-8%	x	32µM*
N#Cc1ccc(CN2CC[C@@]3(CCCNC3)C2)cc1	x	x	-11%	-4%	-8%
